# In ChEMBL document CHEMBL2218924, “A broad activity screen in support of a chemogenomic map for kinase signalling research and drug discovery” (Biochem J, 2013):
# Molecular target: T1, Serine/threonine-protein kinase NLK (Homo sapiens) (UniProt Q9UBE8)
# T1 sequence (whole entry): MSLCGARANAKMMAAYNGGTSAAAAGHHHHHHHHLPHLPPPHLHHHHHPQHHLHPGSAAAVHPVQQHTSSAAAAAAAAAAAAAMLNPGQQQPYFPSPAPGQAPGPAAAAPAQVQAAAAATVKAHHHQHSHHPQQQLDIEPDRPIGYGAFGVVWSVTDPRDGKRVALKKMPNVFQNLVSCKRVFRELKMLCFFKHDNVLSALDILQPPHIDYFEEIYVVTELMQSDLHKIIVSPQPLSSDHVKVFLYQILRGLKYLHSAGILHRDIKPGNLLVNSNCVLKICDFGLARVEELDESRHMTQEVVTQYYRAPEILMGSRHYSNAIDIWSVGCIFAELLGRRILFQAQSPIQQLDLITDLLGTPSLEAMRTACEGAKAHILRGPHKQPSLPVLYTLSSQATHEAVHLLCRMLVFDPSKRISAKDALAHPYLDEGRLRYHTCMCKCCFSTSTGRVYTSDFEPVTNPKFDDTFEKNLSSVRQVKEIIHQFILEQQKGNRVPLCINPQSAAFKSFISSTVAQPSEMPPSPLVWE
# Conditions: at 1 µM
row,Compound,residual activity
1,O=C(c1cc2cc(O)ccc2[nH]1)c1cc2cc(O)ccc2[nH]1,61%
2,O=C1C(Cl)=C(N2C(=O)CCC2=O)C(=O)c2ccccc21,95%
3,NCCNc1ncc(C(N)=O)c(Nc2cccc(C(F)(F)F)c2)n1,106%
4,c1ccc(-c2cnc(Nc3ccc(OCCN4CCCC4)cc3)s2)cc1,112%
5,O=C(NC(NC(=S)Nc1ccc(F)c([N+](=O)[O-])c1)C(Cl)(Cl)Cl)C(c1ccccc1)c1ccccc1 (stereo not drawn),103%
6,CCCCc1c(-c2ccc(OC)cc2)[nH]c2nccnc12,83%
7,O=C(CCCc1ccc(-c2ccccc2F)cc1)Nc1ccc(O)cc1,106%
8,CSc1nc(-c2ccc(F)cc2)c(-c2ccnc(NC(C)c3ccccc3)c2)[nH]1 (stereo not drawn),69%
9,CCCCc1c(-c2ccc(O)cc2)[nH]c2nccnc12,88%
10,O=c1c(-c2ccc(F)cc2)c(-c2ccncc2)[nH]n1-c1ccc(Cl)cc1,42%
11,CN([C@@H](Cc1ccc(OS(=O)(=O)c2cccc3cnccc23)cc1)C(=O)N1CCN(c2ccccc2)CC1)S(=O)(=O)c1cccc2cnccc12,100%
12,Cn1sc(=O)n(Cc2ccccc2)c1=O,82%
13,Fc1ccc(-c2nc3n(c2-c2ccncc2)CCS3)cc1,52%
14,NC(=O)c1cccc(-c2cc(Nc3ccc(OC(F)(F)F)cc3)ncn2)c1,94%
15,CN(C)S(=O)(=O)c1ccc2c(c1)/C(=C/c1cc3c([nH]1)CCCC3)C(=O)N2,91%
16,CC(C)(C)c1nc2c3ccc(F)cc3c3c(=O)[nH]ccc3c2[nH]1,34%
17,O=C1Nc2ccc(Cl)cc2/C1=C/c1cc(Cl)c(O)c(Cl)c1,47%
18,COc1ccc(Cl)cc1NC(=O)Nc1cc(C)nc2ccccc12,99%
19,Nc1nc(Nc2ccc(S(N)(=O)=O)cc2)nn1C(=O)c1c(F)cccc1F,75%
20,CCN1/C(=C/C(C)=O)Sc2ccc(OC)cc21,76%
21,Nc1n[nH]c2nc3ccccc3nc12,97%
22,O=C1NC(=O)C(c2cn(CCCO)c3ncccc23)=C1c1cnccn1,98%
23,Nc1nccc(-c2c(-c3ccc(F)cc3)ncn2C2CCNCC2)n1,34%

# Molecular target: T1, Serine/threonine-protein kinase NLK (Homo sapiens)
# Conditions: at 10 µM
row,Compound,residual activity
1,O=C(c1cc2cc(O)ccc2[nH]1)c1cc2cc(O)ccc2[nH]1,19%
2,O=C1Nc2ccccc2/C1=C\c1c(Cl)[nH]c2ccccc12,73%
3,O=C1C(Cl)=C(N2C(=O)CCC2=O)C(=O)c2ccccc21,88%
4,NCCNc1ncc(C(N)=O)c(Nc2cccc(C(F)(F)F)c2)n1,81%
5,c1ccc(-c2cnc(Nc3ccc(OCCN4CCCC4)cc3)s2)cc1,56%
6,O=C(NC(NC(=S)Nc1ccc(F)c([N+](=O)[O-])c1)C(Cl)(Cl)Cl)C(c1ccccc1)c1ccccc1 (stereo not drawn),101%
7,O=C(CCCc1ccc(-c2ccccc2F)cc1)Nc1ccc(O)cc1,100%
8,CSc1nc(-c2ccc(F)cc2)c(-c2ccnc(NC(C)c3ccccc3)c2)[nH]1 (stereo not drawn),14%
9,CCCCc1c(-c2ccc(O)cc2)[nH]c2nccnc12,59%
10,O=c1c(-c2ccc(F)cc2)c(-c2ccncc2)[nH]n1-c1ccc(Cl)cc1,12%
11,CN([C@@H](Cc1ccc(OS(=O)(=O)c2cccc3cnccc23)cc1)C(=O)N1CCN(c2ccccc2)CC1)S(=O)(=O)c1cccc2cnccc12,99%
12,Cn1sc(=O)n(Cc2ccccc2)c1=O,92%
13,Fc1ccc(-c2nc3n(c2-c2ccncc2)CCS3)cc1,20%
14,NC(=O)c1cccc(-c2cc(Nc3ccc(OC(F)(F)F)cc3)ncn2)c1,40%
15,CN(C)S(=O)(=O)c1ccc2c(c1)/C(=C/c1cc3c([nH]1)CCCC3)C(=O)N2,93%
16,CC(C)(C)c1nc2c3ccc(F)cc3c3c(=O)[nH]ccc3c2[nH]1,19%
17,O=C1Nc2ccc(Cl)cc2/C1=C/c1cc(Cl)c(O)c(Cl)c1,15%
18,COc1ccc(Cl)cc1NC(=O)Nc1cc(C)nc2ccccc12,82%
19,O=c1cc(N2CCOCC2)oc2c(-c3ccccc3)cccc12,72%
20,Nc1nc(Nc2ccc(S(N)(=O)=O)cc2)nn1C(=O)c1c(F)cccc1F,34%
21,CCN1/C(=C/C(C)=O)Sc2ccc(OC)cc21,77%
22,Nc1n[nH]c2nc3ccccc3nc12,91%
23,O=C1NC(=O)C(c2cn(CCCO)c3ncccc23)=C1c1cnccn1,93%
24,Nc1nccc(-c2c(-c3ccc(F)cc3)ncn2C2CCNCC2)n1,9%

# Molecular target: Serine/threonine-protein kinase PAK 2 (Homo sapiens) (UniProt Q13177)
# Sequence (Q13177 whole entry): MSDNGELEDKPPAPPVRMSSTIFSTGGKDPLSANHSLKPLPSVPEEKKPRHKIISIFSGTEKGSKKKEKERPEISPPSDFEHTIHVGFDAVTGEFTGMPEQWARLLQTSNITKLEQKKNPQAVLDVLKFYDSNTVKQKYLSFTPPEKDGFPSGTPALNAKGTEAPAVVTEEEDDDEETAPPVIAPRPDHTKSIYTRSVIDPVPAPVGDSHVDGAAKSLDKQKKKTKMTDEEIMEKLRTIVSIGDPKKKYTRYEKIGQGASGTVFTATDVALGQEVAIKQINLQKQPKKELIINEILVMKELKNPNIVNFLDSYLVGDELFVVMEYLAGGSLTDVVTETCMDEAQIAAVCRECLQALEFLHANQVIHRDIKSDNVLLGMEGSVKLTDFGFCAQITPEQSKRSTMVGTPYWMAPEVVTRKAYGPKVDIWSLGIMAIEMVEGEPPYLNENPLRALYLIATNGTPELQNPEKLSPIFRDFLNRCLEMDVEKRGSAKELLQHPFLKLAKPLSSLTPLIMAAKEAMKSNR
# Conditions: at 1 µM
row,Compound,residual activity
1,O=C(c1cc2cc(O)ccc2[nH]1)c1cc2cc(O)ccc2[nH]1,100%
2,O=C1C(Cl)=C(N2C(=O)CCC2=O)C(=O)c2ccccc21,101%
3,CCCCc1c(-c2ccc(OC)cc2)[nH]c2nccnc12,112%
4,O=C(CCCc1ccc(-c2ccccc2F)cc1)Nc1ccc(O)cc1,106%
5,CSc1nc(-c2ccc(F)cc2)c(-c2ccnc(NC(C)c3ccccc3)c2)[nH]1 (stereo not drawn),100%
6,Cn1sc(=O)n(Cc2ccccc2)c1=O,97%
7,N#C/C(=C\c1ccc(O)c(O)c1)C(=O)NCc1ccccc1,103%
8,O=C1Nc2ccc(Cl)cc2/C1=C/c1cc(Cl)c(O)c(Cl)c1,97%
9,Nc1nc(Nc2ccc(S(N)(=O)=O)cc2)nn1C(=O)c1c(F)cccc1F,118%
10,O=C1NC(=O)C(c2cn(CCCO)c3ncccc23)=C1c1cnccn1,89%
11,O=C1NC(=O)C(c2cn(CCCn3ccnc3)c3ccccc23)=C1Nc1ccccc1,107%
